# The supplement of paper PMC11732987, “Enantioselective OTUD7B fragment discovery through chemoproteomics screening and high-throughput optimisation” (Communications Chemistry, 2025)
# Compound: ClCC(=O)NC1(CCCC1)C#N
# Experiment: log2 ratio of Biotin-Ahx-Ub-VS probe labelling (compound/DMSO); higher = less target engagement, active = hit call of the paper (q ≤ 0.05, log2 ratio ≤ -1)
# Details: compound concentration: 50uM; treatment time: 3 h
# Procedure: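 Round 2 competitive ABPP in HEK293T lysate. Compounds were tested at 50 and 200 µM for 3 h, followed by Biotin-Ahx-Ub-VS enrichment and diaPASEF LC-MS/MS. Values are the average log2 ratio (compound/DMSO) from an unpaired t-test (n=3 treated, n=26 DMSO).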
# Chain of UniProt P40818 (P40818 whole entry): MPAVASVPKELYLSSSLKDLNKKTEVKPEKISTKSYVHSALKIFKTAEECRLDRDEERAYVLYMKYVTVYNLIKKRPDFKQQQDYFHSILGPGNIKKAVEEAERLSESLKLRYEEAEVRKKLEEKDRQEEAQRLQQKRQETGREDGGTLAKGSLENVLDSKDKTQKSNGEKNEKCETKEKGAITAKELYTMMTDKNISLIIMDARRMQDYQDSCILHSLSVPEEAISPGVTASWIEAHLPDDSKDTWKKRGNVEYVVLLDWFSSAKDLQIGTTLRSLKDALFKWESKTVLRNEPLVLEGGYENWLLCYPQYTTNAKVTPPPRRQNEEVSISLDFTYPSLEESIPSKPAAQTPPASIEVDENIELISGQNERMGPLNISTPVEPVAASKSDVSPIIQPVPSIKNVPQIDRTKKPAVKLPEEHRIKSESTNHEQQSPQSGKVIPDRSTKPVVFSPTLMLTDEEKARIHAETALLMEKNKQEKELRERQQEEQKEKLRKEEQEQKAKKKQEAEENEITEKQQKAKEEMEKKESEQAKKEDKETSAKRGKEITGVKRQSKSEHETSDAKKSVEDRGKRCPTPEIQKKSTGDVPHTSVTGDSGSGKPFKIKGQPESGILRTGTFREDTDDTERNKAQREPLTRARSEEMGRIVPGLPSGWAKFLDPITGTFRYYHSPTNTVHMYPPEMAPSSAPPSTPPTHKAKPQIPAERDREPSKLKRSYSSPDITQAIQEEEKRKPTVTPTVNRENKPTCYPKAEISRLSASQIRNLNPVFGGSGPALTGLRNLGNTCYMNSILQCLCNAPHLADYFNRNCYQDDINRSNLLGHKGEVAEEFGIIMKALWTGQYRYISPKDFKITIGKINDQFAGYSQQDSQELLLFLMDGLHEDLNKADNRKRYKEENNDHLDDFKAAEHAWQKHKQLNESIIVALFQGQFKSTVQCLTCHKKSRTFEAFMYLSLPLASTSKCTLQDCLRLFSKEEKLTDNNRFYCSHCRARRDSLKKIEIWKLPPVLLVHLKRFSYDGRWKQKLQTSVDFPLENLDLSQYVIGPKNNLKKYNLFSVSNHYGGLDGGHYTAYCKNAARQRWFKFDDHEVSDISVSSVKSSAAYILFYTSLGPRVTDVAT
# Chain of UniProt P51665 (P51665 whole entry): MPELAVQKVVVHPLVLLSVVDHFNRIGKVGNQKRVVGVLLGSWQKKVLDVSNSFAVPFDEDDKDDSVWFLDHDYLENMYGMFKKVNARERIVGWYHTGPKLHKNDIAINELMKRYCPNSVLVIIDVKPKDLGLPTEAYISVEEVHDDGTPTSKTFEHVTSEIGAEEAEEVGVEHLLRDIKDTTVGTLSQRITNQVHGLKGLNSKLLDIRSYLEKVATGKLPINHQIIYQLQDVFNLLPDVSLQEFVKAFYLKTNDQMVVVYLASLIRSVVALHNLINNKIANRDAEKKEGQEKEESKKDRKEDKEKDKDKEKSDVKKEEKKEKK
# Chain of UniProt Q93008 (Q93008 whole entry): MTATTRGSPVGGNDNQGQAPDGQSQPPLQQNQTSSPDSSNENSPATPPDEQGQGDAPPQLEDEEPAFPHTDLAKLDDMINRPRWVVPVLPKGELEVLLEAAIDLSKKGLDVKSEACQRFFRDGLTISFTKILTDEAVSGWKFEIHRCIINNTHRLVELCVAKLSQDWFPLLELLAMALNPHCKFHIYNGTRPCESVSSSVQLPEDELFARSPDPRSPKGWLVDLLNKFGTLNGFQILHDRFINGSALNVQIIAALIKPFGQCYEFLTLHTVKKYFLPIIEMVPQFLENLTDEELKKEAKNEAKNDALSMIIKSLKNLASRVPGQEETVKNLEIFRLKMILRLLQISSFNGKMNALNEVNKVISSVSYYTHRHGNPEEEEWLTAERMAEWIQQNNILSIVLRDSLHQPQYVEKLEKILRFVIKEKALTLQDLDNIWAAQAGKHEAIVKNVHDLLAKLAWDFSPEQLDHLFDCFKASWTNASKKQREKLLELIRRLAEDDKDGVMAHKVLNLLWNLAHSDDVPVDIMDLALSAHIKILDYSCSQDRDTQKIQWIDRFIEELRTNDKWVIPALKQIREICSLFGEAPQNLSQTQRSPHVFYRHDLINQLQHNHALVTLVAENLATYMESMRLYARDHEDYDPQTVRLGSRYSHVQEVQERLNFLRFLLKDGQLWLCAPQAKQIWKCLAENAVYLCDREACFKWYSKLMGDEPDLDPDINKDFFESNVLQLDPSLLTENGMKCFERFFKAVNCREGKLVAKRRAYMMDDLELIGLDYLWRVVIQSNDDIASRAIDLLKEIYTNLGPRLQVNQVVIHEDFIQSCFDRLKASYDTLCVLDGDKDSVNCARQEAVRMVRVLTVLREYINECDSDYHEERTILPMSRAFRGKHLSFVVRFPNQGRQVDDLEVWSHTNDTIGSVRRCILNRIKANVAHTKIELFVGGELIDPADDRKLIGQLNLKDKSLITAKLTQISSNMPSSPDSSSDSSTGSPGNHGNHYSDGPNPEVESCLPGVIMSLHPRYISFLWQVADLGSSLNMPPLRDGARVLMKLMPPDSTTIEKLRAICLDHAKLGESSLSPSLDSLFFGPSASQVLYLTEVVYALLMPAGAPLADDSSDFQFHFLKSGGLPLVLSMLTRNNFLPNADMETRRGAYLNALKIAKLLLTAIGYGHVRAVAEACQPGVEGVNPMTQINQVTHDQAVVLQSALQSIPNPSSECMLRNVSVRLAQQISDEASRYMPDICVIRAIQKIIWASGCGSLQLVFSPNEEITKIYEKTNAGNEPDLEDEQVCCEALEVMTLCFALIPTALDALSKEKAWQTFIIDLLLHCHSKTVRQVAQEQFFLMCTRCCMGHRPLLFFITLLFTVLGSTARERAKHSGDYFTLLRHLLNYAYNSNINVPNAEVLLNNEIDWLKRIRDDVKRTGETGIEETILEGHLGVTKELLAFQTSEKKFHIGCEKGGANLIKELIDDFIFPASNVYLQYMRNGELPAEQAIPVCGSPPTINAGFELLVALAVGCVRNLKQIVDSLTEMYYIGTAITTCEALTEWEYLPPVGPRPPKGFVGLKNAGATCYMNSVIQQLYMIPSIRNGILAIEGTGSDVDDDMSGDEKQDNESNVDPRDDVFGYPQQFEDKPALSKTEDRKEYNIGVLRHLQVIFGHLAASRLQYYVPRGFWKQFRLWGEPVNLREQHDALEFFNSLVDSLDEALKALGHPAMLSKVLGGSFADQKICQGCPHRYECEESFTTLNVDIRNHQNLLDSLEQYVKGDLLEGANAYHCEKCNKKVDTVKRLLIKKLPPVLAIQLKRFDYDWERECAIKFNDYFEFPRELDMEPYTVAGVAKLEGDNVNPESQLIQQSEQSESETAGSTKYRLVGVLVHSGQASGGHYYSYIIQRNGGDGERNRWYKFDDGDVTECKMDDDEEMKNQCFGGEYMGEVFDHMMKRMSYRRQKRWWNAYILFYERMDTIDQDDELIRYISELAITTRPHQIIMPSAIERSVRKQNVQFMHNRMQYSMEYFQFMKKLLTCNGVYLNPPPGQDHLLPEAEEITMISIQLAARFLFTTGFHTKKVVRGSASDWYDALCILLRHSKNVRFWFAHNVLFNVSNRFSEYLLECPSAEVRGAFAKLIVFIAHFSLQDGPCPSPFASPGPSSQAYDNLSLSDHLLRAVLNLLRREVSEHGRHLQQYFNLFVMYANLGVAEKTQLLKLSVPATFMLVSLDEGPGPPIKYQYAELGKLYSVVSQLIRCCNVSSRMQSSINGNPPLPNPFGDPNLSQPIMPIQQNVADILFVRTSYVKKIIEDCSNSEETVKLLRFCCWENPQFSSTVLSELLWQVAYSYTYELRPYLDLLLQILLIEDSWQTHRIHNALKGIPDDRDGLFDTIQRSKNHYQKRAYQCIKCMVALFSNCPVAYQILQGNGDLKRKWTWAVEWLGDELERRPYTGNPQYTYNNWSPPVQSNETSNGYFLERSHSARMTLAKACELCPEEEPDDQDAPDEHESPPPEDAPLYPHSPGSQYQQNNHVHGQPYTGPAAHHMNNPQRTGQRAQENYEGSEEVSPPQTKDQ
# Chain of UniProt P62068 (P62068 whole entry): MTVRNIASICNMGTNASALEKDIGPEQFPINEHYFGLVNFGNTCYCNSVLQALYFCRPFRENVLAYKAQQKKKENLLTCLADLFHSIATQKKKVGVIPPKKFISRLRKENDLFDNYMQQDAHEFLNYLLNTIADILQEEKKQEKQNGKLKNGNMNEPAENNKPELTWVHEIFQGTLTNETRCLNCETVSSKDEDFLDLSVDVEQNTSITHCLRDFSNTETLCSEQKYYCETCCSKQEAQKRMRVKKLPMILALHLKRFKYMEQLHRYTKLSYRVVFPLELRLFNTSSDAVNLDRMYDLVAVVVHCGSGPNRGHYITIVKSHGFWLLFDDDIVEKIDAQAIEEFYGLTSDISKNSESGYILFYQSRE
# Chain of UniProt O15372 (O15372 whole entry): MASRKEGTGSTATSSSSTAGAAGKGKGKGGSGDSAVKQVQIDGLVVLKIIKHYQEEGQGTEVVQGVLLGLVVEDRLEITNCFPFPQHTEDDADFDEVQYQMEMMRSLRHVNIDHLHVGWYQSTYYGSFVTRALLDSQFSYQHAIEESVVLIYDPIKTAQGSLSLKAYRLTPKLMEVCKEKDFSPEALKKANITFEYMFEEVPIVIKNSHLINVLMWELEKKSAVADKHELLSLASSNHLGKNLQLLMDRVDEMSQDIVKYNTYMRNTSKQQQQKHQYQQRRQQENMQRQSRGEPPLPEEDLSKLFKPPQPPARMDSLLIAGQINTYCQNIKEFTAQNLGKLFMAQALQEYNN
# Chain of UniProt P09936 (P09936 whole entry, looked up): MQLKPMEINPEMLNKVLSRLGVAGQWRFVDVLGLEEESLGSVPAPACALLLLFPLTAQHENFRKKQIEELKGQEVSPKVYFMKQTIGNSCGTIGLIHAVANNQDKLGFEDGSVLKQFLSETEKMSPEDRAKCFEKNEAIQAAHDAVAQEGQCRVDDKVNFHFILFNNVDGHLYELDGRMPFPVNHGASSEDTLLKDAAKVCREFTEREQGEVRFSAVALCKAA
row,Target,log2 ratio of Biotin-Ahx-Ub-VS probe labelling
1,USP9X (UniProt Q93008),-0.227 (inactive)
2,VCPIP1 (UniProt Q96JH7),-0.312 (inactive)
3,PSMD7 (UniProt P51665),-1.2 (inactive)
4,USP39 (UniProt Q53GS9),0.213 (inactive)
5,USP24 (UniProt Q9UPU5),-0.0634 (inactive)
6,USP7 (UniProt Q93009),-0.163 (inactive)
7,OTUD6B (UniProt Q8N6M0),-0.241 (inactive)
8,USP48 (UniProt Q86UV5),-0.156 (inactive)
9,USP16 (UniProt Q9Y5T5),-0.176 (inactive)
10,EIF3H (UniProt O15372),-0.0689 (inactive)
11,USP46 (UniProt P62068),-0.274 (inactive)
12,UCHL1 (UniProt P09936),-0.205 (inactive)
13,USP34 (UniProt Q70CQ2),-0.504 (inactive)
14,UniProt P51784,0.0618 (inactive)
15,USP15 (UniProt Q9Y4E8),-0.194 (inactive)
16,EIF3F (UniProt O00303),0.000219 (inactive)
17,OTUD7B (UniProt Q6GQQ9),-1.16 (active)
18,USP8 (UniProt P40818),-0.191 (inactive)
19,UniProt Q8TE49,-0.765 (inactive)
20,USP28 (UniProt Q96RU2),0.02 (inactive)

# Same assay, conditions: compound concentration: 200uM; treatment time: 3 h
row,Target,log2 ratio of Biotin-Ahx-Ub-VS probe labelling
1,USP9X (UniProt Q93008),-0.123 (inactive)
2,VCPIP1 (UniProt Q96JH7),-0.217 (inactive)
3,PSMD7 (UniProt P51665),-0.91 (inactive)
4,USP39 (UniProt Q53GS9),-0.0479 (inactive)
5,USP24 (UniProt Q9UPU5),-0.175 (inactive)
6,USP7 (UniProt Q93009),-0.0621 (inactive)
7,OTUD6B (UniProt Q8N6M0),-0.219 (inactive)
8,USP48 (UniProt Q86UV5),-0.0443 (inactive)
9,USP16 (UniProt Q9Y5T5),-0.253 (inactive)
10,EIF3H (UniProt O15372),0.0852 (inactive)
11,USP46 (UniProt P62068),-0.249 (inactive)
12,UCHL1 (UniProt P09936),-0.155 (inactive)
13,USP34 (UniProt Q70CQ2),-0.364 (inactive)
14,UniProt P51784,0.0228 (inactive)
15,USP15 (UniProt Q9Y4E8),-0.0271 (inactive)
16,EIF3F (UniProt O00303),0.192 (inactive)
17,OTUD7B (UniProt Q6GQQ9),-3.09 (active)
18,USP8 (UniProt P40818),-0.0614 (inactive)
19,UniProt Q8TE49,-1.08 (active)
20,USP28 (UniProt Q96RU2),-0.257 (inactive)
